Target: D (Drosophila melanogaster, UniProt Q24533 127-229)
Test: FP; 33 mM phosphate pH 7.0, 90 mM NaCl, 0.01% Tween 20, 0.1 mM DTT, 0.5% agarose; room temperature
Conditions: tags: N-GST (pGEX-6P-1, kept); dsDNA, one strand shown

Sequence of D (Q24533 127-229): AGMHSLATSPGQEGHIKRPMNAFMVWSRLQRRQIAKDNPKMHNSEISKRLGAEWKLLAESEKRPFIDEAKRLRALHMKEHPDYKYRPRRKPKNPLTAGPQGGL

Sequence | binding signal
TACCATTGTTCTTG | 1.36 Kd / Kd of best base at the position
GACCATTGTTCCTG | 3.75 Kd / Kd of best base at the position
GACTATTGTTCTTG | 2.24 Kd / Kd of best base at the position
GACCATTGGTCTTG | 54.3 Kd / Kd of best base at the position
GACCATGGTTCTTG | 39.1 Kd / Kd of best base at the position
GACCAATGTTCTTG | 44.4 Kd / Kd of best base at the position
